Here are results for 8 molecules from PubChem BioAssay.

The nature of this assay: basal HepG2 mitochondrial membrane potential changes, profiling panel, cell-based, JC-1 fluorescence, 24 h, 100 nL compound (AID 1167). Also: test concentration not given here. The note with it: higher = more signal.
For `COc1ccc(C#Cc2ccc3c(c2)[C@]2(C(=O)N3)[C@H](c3ccc(O)cc3)N3[C@H](c4ccccc4)[C@H](c4ccccc4)OC(=O)[C@H]3[C@@H]2C(=O)O)cc1`, the z-score is -3.68.
In turn, `COC(=O)[C@@]1(Cc2ccccc2)[C@H]2c3cc(C(=O)N(C)C)n(CCN4CNCC4=O)c3C[C@H]2CN1C(=O)c1ccccc1` returned a z-score of 0.196.
Molecule `O=C1OCC=C[C@H]2OC34C=CCN(Cc5ccccc5)C(=O)[C@H]3N(CCCCCCO)C(=O)[C@@H]4[C@@H]12` (stereo partly drawn) yielded a z-score of -0.1.
`COc1cc2c(cc1OC)CN(C(=O)[C@@H]1[C@H]3C(=O)O[C@H](c4ccccc4)[C@H](c4ccccc4)N3[C@H](c3ccc(OCCO)cc3)[C@@]13C(=O)Nc1ccccc13)CC2` came in with a z-score of -0.221.
With `COCCOC(=O)N1C(=O)[C@@]2(c3cc(C#CC4=CCCCC4)ccc31)[C@H](C(=O)N1CCCCCCC1)[C@H]1C(=O)O[C@H](c3ccccc3)[C@H](c3ccccc3)N1[C@@H]2c1ccc(O)cc1`, the z-score was -0.239.
In turn, `C=CCC(OC(C)=O)[C@@H]1[C@@H](N(Cc2cc3ccccc3o2)C(=O)Cc2ccc(F)cc2)c2cc(OCCCO)ccc2N1C(=O)c1ccc2ccccc2c1` (stereo partly drawn) returned a z-score of 0.855.
The same measure for `CCOC(=O)C[C@H]1[C@H](OC(=O)Cc2ccc3c(c2)OCO3)[C@@H](NC(=O)Cc2ccc(OC)cc2)c2cc(OCCCO)ccc2N1C(=O)c1ccc2ccccc2n1`: 1.84; for `COCCOC(=O)N1C(=O)[C@@]2(c3cc(C#Cc4ccc(OC)cc4)ccc31)[C@H](c1ccc(O)cc1)N1[C@H](c3ccccc3)[C@H](c3ccccc3)OC(=O)[C@H]1[C@@H]2C(=O)N1CCCCCCC1`: -0.902.
